# Measurements: PubChem BioAssay (NCI)
# Where “and” joins values, the source holds several entries; their conditions need not be identical. Identical values can stand only once. This is part of a sample that, as a whole, favours compounds with a hit. Of some 83,000 tested, about 20% had one in any assay.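 Cell lines were cultured in 96-well plates, exposed to a single compound concentration, and assessed for percent growth 48 hours later.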 Calls of active or inactive are those of the source. How the source made its calls: active means growth percent below 10; inactive means the rest.
# Test system: MDA-MB-468 breast
# Assay: NCI-60 one-dose screen, 48 h (100 = growth as untreated, 0 = no growth, -100 = all killed)
# Details: 10 µM unless noted
row,SMILES,growth
1,Cc1ccc(-c2csc(NC(=O)CSc3nc(N)cc(N)n3)n2)cc1,11.6% (inactive)
2,O=C(O)CCCN1C(=O)CSC1=S,99.3% (inactive)
3,Cc1ccc(O)c(NC(=O)c2ccc(CNc3ccnc(C(F)(F)F)c3)cc2)c1,76.4% (inactive)
4,Cc1c(C(N)=O)sc2ncn(CC(=O)Nc3ccc(Cl)cc3)c(=O)c12,92.1% (inactive)
5,CCOc1cc(NC(=O)c2ccccc2)c(OCC)cc1N,112% (inactive)
6,CCOC(=O)c1ccc(NC(C)=O)o1,89.3% (inactive)
7,O=C(CSc1nnc(-c2ccc(NC(=O)c3cccnc3)cc2)o1)Nc1cccc(Br)c1,97.3% (inactive)
8,Oc1ccc2cc(Br)ccc2c1-c1c(O)ccc2cc(Br)ccc12,90.9% (inactive)
9,Oc1ccc(Br)cc1/C=N/NC(=S)NC12CC3CC(CC(C3)C1)C2,46.8% (inactive)
10,O=C(CSC(=S)n1cnnc1)NC(=O)c1ccccc1,119% (inactive)
11,COc1c(O)cc2oc3cc(O[C@@H]4OC(C)[C@@H](O)[C@H](O)C4O)c(CC=C(C)C)c(O)c3c(=O)c2c1CC=C(C)C (stereo not given in full),82.5% (inactive)
12,COc1cccc(-c2nc3occn3c2-c2ccnc(NCCCNS(=O)(=O)c3cccc(F)c3)n2)c1,65.4% (inactive)
13,CN(C)c1ccc(N=Cc2ccc(N3CCOCC3)cc2)cc1,57.5% (inactive)
14,O=S(=O)(NCCNc1cc(-c2cn(-c3ccccc3)nc2-c2cccc(O)c2)ccn1)c1ccc(Br)cc1,-28.5% (active)
15,O=C(c1ccccc1)C(CCc1ccccn1)CCc1ccccn1,108% (inactive)
16,COc1ccc(-c2nc3sc4c(c3c(=O)[nH]2)CCCC4)c2ccccc12,25% (inactive)
17,C=CCN=c1sc2c(n1NC(=O)c1cc3ccc1CCc1ccc(cc1)CC3)C(=O)c1ccccc1C2=O,-30.1% (active)
18,COc1ccc2oc(=O)cc(CN3C(=O)S/C(=C\c4ccc(Cl)cc4)C3=O)c2c1,101% (inactive)
19,CN(C)CCC(=O)c1ccc(Cl)cc1,97.3% (inactive) and 97.2% (inactive)
20,COc1cnc2c(c1)C(=O)c1c-2n(CCCNC(C)C)c(=O)c2cc(F)ccc12,-63.6% (active)

row,SMILES,growth
1,CC(C)=CCC/C(C)=C/CC/C(C)=C/CSC[C@H](NC(=O)CCCCCN1CCN(C)CC1)C(=O)NC1CCCCCC1,48.2% (inactive)
2,COC(=O)[C@@H](Cc1c[nH]c2ccccc12)NC[C@@H](O)CN1C(=O)/C(=C\c2cc(OC)c(OC)c(OC)c2)c2ccccc21,37.9% (inactive)
3,O=S(Cc1ccccc1)/C(=C/NC(=S)Nc1cc(Cl)ccc1Cl)c1ccccc1 (stereo not given),106% (inactive)
4,N#C/C(=C\c1c(-c2ccccc2)[nH]c2ccccc12)S(=O)(=O)c1ccccc1,20.5% (inactive)
5,O=C(CCl)Nc1ccc2c(c1)C(=O)c1ccccc1C2=O,-19.1% (active)
6,Cc1cccc(NC2=C(Cl)C(=O)c3nc(C)ccc3C2=O)c1,-81.1% (active)
7,CCCCCCCCCCOC(=O)c1nn(C(C)=O)c2cc(C)c(C)cc12,111% (inactive)
8,COc1cc(/C=C/C(=O)c2ccc(-n3cc(CN4CCN(c5cc6c(cc5F)c(=O)c(C(=O)O)cn6C5CC5)CC4)nn3)cc2)ccc1O,64.8% (inactive)
9,O=C1/C(=C/c2ccccc2O)N=C2SCCCN12,99.2% (inactive)
10,O=C(O)CN(CCN(CC(=O)O)CC(=O)O)CCN(CC(=O)O)CC(=O)O,22% (inactive) and 94.6% (inactive) and 89.3% (inactive)
11,O=C(Nc1ccc(Cl)cc1F)c1cc(Br)ccc1O,0.453% (active)
12,CC(C)/C=N/NC(N)=S,19.3% (inactive)
13,C/C(=C(/c1ccc(O)cc1)c1ccc(Cl)cc1)c1ccccc1,-71.9% (active)
14,C=C(CNCCO)[C@@H]1CC[C@]2(CO)CC[C@]3(C)[C@H](CC[C@@H]4[C@@]5(C)CCC(NCCO)C(C)(C)[C@@H]5CC[C@]43C)[C@@H]12 (stereo not given in full),51% (inactive)
15,COc1ccccc1C(C[N+](=O)[O-])c1c(-c2ccccc2)[nH]c2cc(C)ccc12 (stereo not given),44.4% (inactive)
16,CCCCCCCCCCCCCCCCNC(=O)OC(C)C,36.1% (inactive)
17,[N-]=[N+]=Nc1ncc(-c2ccc(C(F)(F)F)cc2)c(NC2CCCCCC2)n1,28.9% [100 µM] (inactive)
18,O=C(CCN1C(=O)/C(=C/c2ccc(O)cc2)SC1=S)Nc1ccc(Cl)cc1,95.3% (inactive)
19,COc1ccc(CN2CCC(N3CCCC3=O)c3cc(Cl)ccc32)cc1 (stereo not given),114% (inactive)
20,C=CCn1c(SCC(=O)Nc2cccc(C(=O)/C=C/c3ccc(OC)c(OC)c3)c2)nc2ccccc2c1=O,80.9% (inactive)
